What all share (conditions): mRNA level, 48 h; actives raise or lower the signal
Read-out in assay [1]: ABC Transporter (ABCC2), ABCC2 (gene 1244)
Briefly: LTEA_HepaRG_ABCC2: Life Technologies and Expression Analysis (LTEA) Assay for ABC Transporter (ABCC2) using HepaRG (AID 2283464). The gist of the method: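 qRT-PCR (TaqMan, Fluidigm array) read-out of ABCC2 mRNA, normalized to three housekeeping genes. Differentiated HepaRG cells were treated 48 h in serum-free induction medium with 8-point half-log series from 100 uM in 0.5% DMSO; curves fitted bidirectionally relative to DMSO.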

Read-out in assay [2]: Broad substrate specificity ATP-binding cassette transporter ABCG2 (Homo sapiens) (UniProt Q9UNQ0)
Briefly: LTEA_HepaRG_ABCG2: Life Technologies and Expression Analysis (LTEA) Assay for ABC Transporter (ABCG2) using HepaRG (AID 2283465). Put shortly:
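ABCG2 transcript was quantified by TaqMan qRT-PCR against three housekeeping genes in HepaRG cells. Cells were treated in duplicate for 48 h across an 8-point half-log series up to 100 uM, with 0.5% DMSO vehicle. Gain or loss versus DMSO was fit.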

Read-out in assay [3]: ATP-citrate lyase (ACLY), ACLY (gene 47)
As to the kind of experiment: LTEA_HepaRG_ACLY: Life Technologies and Expression Analysis (LTEA) Assay for ATP-citrate lyase (ACLY) using HepaRG (AID 2283466). Put shortly: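 ACLY mRNA quantified by qRT-PCR on Fluidigm arrays against three housekeeping genes, after 48 h chemical treatment of HepaRG cells (top concentration 100 uM, half-log steps, 0.5% DMSO vehicle). Up- or down-regulation fitted relative to DMSO.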

Read-out in assay [4]: Peroxisomal acyl-coenzyme A oxidase 1 (ACOX1) gene, ACOX1 (gene 51)
Briefly: LTEA_HepaRG_ACOX1: Life Technologies and Expression Analysis (LTEA) Assay for Peroxisomal acyl-coenzyme A oxidase 1 (ACOX1) gene using HepaRG (AID 2283467). The gist of the method:
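ACOX1 transcript levels were quantified by TaqMan qRT-PCR against three housekeeping genes after 48 h chemical exposure of differentiated human HepaRG cells. Exposure used eight half-log steps topping at 100 uM, 0.5% DMSO vehicle, in duplicate. Bidirectional curve fits were made relative to DMSO.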

Read-out in assay [5]: Alkaline Phosphatase, Placental (ALPP) gene, ALPP (gene 250)
Briefly: LTEA_HepaRG_ALPP: Life Technologies and Expression Analysis (LTEA) Assay for Alkaline Phosphatase, Placental (ALPP) gene using HepaRG (AID 2283468).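 As to AC50: differentiated human HepaRG liver cells in serum-free induction medium.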 Put shortly:
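qRT-PCR readout of ALPP mRNA (Fluidigm TaqMan), normalized to ACTB/GAPDH/POLR2A, after 48 h chemical exposure of HepaRG cells; 8-point half-log series, top 100 uM, 0.5% DMSO vehicle. Bidirectional curve fit versus DMSO baseline.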

Read-out in assay [6]: Bcl-2 (BAD) gene, BAD (gene 572)
As to the kind of experiment: LTEA_HepaRG_BAD: Life Technologies and Expression Analysis (LTEA) Assay for Bcl-2 (BAD) gene using HepaRG (AID 2283469). Put shortly: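 Read-out: qRT-PCR of BAD mRNA, normalized to three housekeeping genes. Human HepaRG cultures got 48 h chemical exposure in 0.5% DMSO, duplicate eight-point half-log series topping at 100 uM. Gain or loss of signal fitted versus DMSO vehicle.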

Read-out in assay [7]: Bcl-2 (BAX) gene, BAX (gene 581)
As to the kind of experiment: LTEA_HepaRG_BAX: Life Technologies and Expression Analysis (LTEA) Assay for Bcl-2 (BAX) gene using HepaRG (AID 2283470). The gist of the method: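 Cells were thawed, plated for 48 h, moved to serum-free induction medium and dosed for 48 h (highest concentration 100 uM, half-log steps, 0.5% DMSO). Total RNA was then analysed for BAX expression by qRT-PCR.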

Read-out in assay [8]: adenosine kinase (ADK) gene, ADK (gene 132)
Briefly: LTEA_HepaRG_ADK: Life Technologies and Expression Analysis (LTEA) Assay for adenosine kinase (ADK) gene using HepaRG (AID 2283471). The gist of the method:
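Read-out is ADK transcript level measured by qRT-PCR and normalised to three housekeeping genes. Cells are human HepaRG, dosed for 48 h at up to 100 uM in 0.5% DMSO. Gain or loss of signal is fitted against DMSO controls.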

Read-out in assay [9]: Alpha-fetoprotein (AFP) gene, AFP (gene 174)
Briefly: LTEA_HepaRG_AFP: Life Technologies and Expression Analysis (LTEA) Assay for Alpha-fetoprotein (AFP) gene using HepaRG (AID 2283472). Put shortly:
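Chemicals were tested on differentiated HepaRG cells for 48 hours at eight concentrations up to 100 uM, with 0.5% DMSO as vehicle. AFP expression was then quantified by qRT-PCR and analyzed for gain or loss relative to DMSO.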

Read-out in another assay: BCL2L11 (gene 10018)
Briefly: LTEA_HepaRG_BCL2L11: Life Technologies and Expression Analysis (LTEA) Assay for Bcl-2 (BCL2L11) gene using HepaRG (AID 2283473). Put shortly: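 HepaRG, 48 h exposure, 8-pt half-log series from 100 uM in 0.5% DMSO, duplicates; qRT-PCR (Fluidigm TaqMan) for BCL2L11, housekeeping-normalized; bidirectional curve fit relative to DMSO baseline.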

Read-out in assay [10]: Apolipoprotein A-V (APOA5) gene, APOA5 (gene 116519)
As to the kind of experiment: LTEA_HepaRG_APOA5: Life Technologies and Expression Analysis (LTEA) Assay for Apolipoprotein A-V (APOA5) gene using HepaRG (AID 2283474). The gist of the method: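 HepaRG, 48 h chemical exposure in serum-free induction medium, 8-pt half-log series (top 100 uM), 0.5% DMSO vehicle, duplicates. Readout: APOA5 mRNA by qRT-PCR, housekeeping-normalized; bidirectional fit vs DMSO baseline.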

Read-out in assay [11]: Apoptosis regulator Bcl-2 (Homo sapiens) (UniProt P10415)
As to the kind of experiment: LTEA_HepaRG_BCL2: Life Technologies and Expression Analysis (LTEA) Assay for Bcl-2 gene using HepaRG (AID 2283475). The gist of the method: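 Plated human HepaRG cells are exposed to test chemicals for 48 h across eight concentrations from 100 uM downward in half-log steps (0.5% DMSO). BCL2 expression is then measured by qRT-PCR with housekeeping normalisation and fitted bidirectionally against vehicle.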

Read-out in a further assay: Caspase-3 (Homo sapiens) (UniProt P42574)
Briefly: LTEA_HepaRG_CASP3: Life Technologies and Expression Analysis (LTEA) Assay for cysteine-aspartic acid protease (CASP3) using HepaRG (AID 2283477). Put shortly: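 HepaRG, 48 h exposure, 8 conc. (top 100 uM, half-log steps, duplicate), 0.5% DMSO vehicle; qRT-PCR of CASP3 transcript, housekeeping-normalised (ACTB/GAPDH/POLR2A); bidirectional curve fit vs DMSO baseline.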

Read-out in assay [12]: Cytochrome P450 (CYP24A1), CYP24A1 (gene 1591)
As to the kind of experiment: LTEA_HepaRG_CYP24A1: Life Technologies and Expression Analysis (LTEA) Assay for Cytochrome P450 (CYP24A1) using HepaRG (AID 2283478). The gist of the method:
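qRT-PCR read-out: CYP24A1 transcript levels normalized to three housekeeping genes, bidirectional curve fits against 0.5% DMSO baseline. Human HepaRG cells treated 48 h with chemicals at eight concentrations from 100 uM in half-log steps.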

Read-out in assay [13]: Cytochrome P450 (CYP1A2), CYP1A2 (gene 1544)
As to the kind of experiment: LTEA_HepaRG_CYP1A2: Life Technologies and Expression Analysis (LTEA) Assay for Cytochrome P450 (CYP1A2) using HepaRG (AID 2283479). The gist of the method: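 HepaRG, 48 h exposure, top 100 uM, half-log 8-pt, 0.5% DMSO vehicle, duplicates. Readout: TaqMan qRT-PCR of CYP1A2 mRNA, housekeeping-normalized (ACTB/GAPDH/POLR2A). Gain/loss fit relative to DMSO baseline.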

Read-out in assay [14]: cysteine-aspartic acid protease (CASP8), CASP8 (gene 841)
As to the kind of experiment: LTEA_HepaRG_CASP8: Life Technologies and Expression Analysis (LTEA) Assay for cysteine-aspartic acid protease (CASP8) using HepaRG (AID 2283480). The gist of the method:
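CASP8 transcript measured by TaqMan qRT-PCR with ACTB/GAPDH/POLR2A normalization, after 48 h chemical exposure of HepaRG cells in serum-free induction medium. Eight concentrations, top 100 uM, half-log steps, 0.5% DMSO vehicle; fits in both directions versus DMSO.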

Read-out in assay [15]: Cytochrome P450 (CYP2B6), CYP2B6 (gene 1555)
Briefly: LTEA_HepaRG_CYP2B6: Life Technologies and Expression Analysis (LTEA) Assay for Cytochrome P450 (CYP2B6) using HepaRG (AID 2283481). Put shortly:
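Read-out is CYP2B6 mRNA by TaqMan qRT-PCR, normalized to three housekeeping genes and fitted bidirectionally against 0.5% DMSO baseline. Human HepaRG cells received test chemicals for 48 h, top concentration 100 uM, half-log dilutions.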

Read-out in assay [16]: Cytochrome P450 2C19 (Homo sapiens) (UniProt P33261)
Briefly: LTEA_HepaRG_CYP2C19: Life Technologies and Expression Analysis (LTEA) Assay for CYP2C19 using HepaRG (AID 2283482). Put shortly:
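HepaRG, 48 h chemical exposure, 8-pt half-log series from 100 uM in 0.5% DMSO, duplicates. Readout: CYP2C19 mRNA by TaqMan qRT-PCR, housekeeping-normalized. Bidirectional fit vs DMSO baseline; phenobarbital 1mM as induction control.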

Read-out in the next assay: CYP2C8 (gene 1558)
Briefly: LTEA_HepaRG_CYP2C8: Life Technologies and Expression Analysis (LTEA) Assay for CYP2C8 using HepaRG (AID 2283483). The gist of the method: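 CYP2C8 expression measured by TaqMan qRT-PCR and normalized to three housekeeping genes. HepaRG cultures were treated for 48 h with an eight-point half-log series topping at 100 uM, vehicle 0.5% DMSO, duplicates; fitted both directions against DMSO.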

Read-out in assay [17]: Bcl-2 (BID) gene, BID (gene 637)
As to the kind of experiment: LTEA_HepaRG_BID: Life Technologies and Expression Analysis (LTEA) Assay for Bcl-2 (BID) gene using HepaRG (AID 2283476). The gist of the method: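 Cells are plated, cultured 48 h, switched to serum-free induction medium, then dosed 48 h (100 uM top, half-log steps, 0.5% DMSO). RNA is isolated and BID expression read by qRT-PCR.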

For three compounds, AC50 and outcome results are on record in PubChem BioAssay (EPA / NIEHS).

The term AC50 denotes the concentration giving half of the maximal activity seen.

Where “and” joins values, the source holds several entries; their conditions need not be identical. Equal values may be shown once. More than one record can exist for a structure, and the calls need not agree. Calls of active or inactive are those of the source. The calls were made as follows: active = hit-call score of the fitted dose curve at least 0.9, where 1 is the maximum; inactive = score below 0.9.

Caspase-3 (Homo sapiens), sequence (P42574 whole entry, looked up): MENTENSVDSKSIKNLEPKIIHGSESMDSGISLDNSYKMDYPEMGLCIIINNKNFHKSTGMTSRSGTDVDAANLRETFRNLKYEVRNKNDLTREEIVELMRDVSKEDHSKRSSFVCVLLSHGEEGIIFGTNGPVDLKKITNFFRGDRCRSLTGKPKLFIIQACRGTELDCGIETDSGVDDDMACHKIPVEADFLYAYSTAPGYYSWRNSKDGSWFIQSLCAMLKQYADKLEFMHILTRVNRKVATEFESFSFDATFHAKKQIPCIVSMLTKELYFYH
Cytochrome P450 2C19 (Homo sapiens), sequence (P33261 whole entry, looked up): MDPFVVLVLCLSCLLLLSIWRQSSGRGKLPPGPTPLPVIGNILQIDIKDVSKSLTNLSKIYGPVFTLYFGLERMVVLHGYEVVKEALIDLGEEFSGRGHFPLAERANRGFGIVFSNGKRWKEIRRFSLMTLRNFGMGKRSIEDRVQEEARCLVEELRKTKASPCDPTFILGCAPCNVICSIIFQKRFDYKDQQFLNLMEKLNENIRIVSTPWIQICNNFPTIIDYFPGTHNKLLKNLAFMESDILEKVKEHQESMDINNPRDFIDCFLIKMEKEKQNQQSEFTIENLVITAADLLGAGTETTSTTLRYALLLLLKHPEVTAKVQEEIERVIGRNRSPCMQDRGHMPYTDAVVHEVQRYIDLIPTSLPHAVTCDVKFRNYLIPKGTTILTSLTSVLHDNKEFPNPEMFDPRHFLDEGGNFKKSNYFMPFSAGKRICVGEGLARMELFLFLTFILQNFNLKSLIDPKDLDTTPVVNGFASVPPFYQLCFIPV
Apoptosis regulator Bcl-2 (Homo sapiens), sequence (P10415 whole entry, looked up): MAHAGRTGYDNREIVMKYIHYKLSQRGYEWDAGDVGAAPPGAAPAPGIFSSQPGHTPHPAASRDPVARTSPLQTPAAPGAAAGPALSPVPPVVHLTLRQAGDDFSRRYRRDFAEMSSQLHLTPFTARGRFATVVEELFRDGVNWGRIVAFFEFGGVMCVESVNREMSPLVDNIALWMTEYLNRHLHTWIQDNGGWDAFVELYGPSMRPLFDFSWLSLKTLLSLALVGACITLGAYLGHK
Broad substrate specificity ATP-binding cassette transporter ABCG2 (Homo sapiens), sequence (Q9UNQ0 whole entry, looked up): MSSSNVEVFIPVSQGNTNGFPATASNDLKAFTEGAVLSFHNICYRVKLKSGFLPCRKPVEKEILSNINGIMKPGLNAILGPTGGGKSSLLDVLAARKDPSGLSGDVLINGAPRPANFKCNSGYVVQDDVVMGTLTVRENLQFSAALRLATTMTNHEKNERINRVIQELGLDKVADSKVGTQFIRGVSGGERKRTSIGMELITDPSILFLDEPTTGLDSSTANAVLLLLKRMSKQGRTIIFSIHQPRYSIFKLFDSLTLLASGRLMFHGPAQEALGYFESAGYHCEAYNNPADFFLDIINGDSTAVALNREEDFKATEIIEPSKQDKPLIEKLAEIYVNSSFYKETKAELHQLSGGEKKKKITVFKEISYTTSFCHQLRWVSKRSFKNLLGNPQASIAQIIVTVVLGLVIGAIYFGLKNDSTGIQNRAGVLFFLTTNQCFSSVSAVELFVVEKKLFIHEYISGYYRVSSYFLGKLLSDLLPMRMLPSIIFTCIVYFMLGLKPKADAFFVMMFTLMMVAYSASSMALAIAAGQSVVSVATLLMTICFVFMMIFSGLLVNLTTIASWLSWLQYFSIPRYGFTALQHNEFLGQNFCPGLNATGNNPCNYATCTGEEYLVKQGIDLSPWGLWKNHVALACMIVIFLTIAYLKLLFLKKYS

`CC(C)(C)[C@@H](O)[C@@H](Cc1ccc(Cl)cc1)n1cncn1`: the half-maximal activity concentration (AC50) was 13.1 µM (active) in assay [1]; 50 µM (active) in [3]; 50 µM (active) in assay [13]; 3.37 µM (active) in assay [15]; 7.33 µM (active) in [16]. For the same compound, the result in assay [2], in [4], in [5], in assay [6], in assay [7] and in assay [8] was inactive. Also, the result (in assay [9]; with BCL2L11 (gene 10018); in assay [10]; in assay [11]; in the assay with Caspase-3 (Homo sapiens); in [12]) was inactive. Moreover, the outcome (in assay [14]; in the assay with CYP2C8 (gene 1558)) was inactive.
Take `S=C(S)NCCNC(=S)S.[Mn+2].[S-]C([S-])=NCCN=C([S-])[S-].[Zn+2]`: the AC50 in assay [2] is 200 nM (active) and 267 nM (active) and 401 nM (active); in assay [3], 200 nM (active) and 397 nM (active) and 391 nM (active); in [4], 799 nM (active) and 1.07 µM (active) and 953 nM (active); in assay [5], 25 µM (active); in [7], 2.35 µM (active) and 1.62 µM (active); in [8], 255 nM (active) and 1.08 µM (active) and 270 nM (active). For the same compound, the half-maximal activity concentration (AC50) in [9] was 1.28 µM (active) and 1.55 µM (active); with BCL2L11 (gene 10018), 3.84 µM (active); in [10] it was 1.22 µM (active) and 1.49 µM (active) and 1.99 µM (active); in assay [11], 163 nM (active) and 351 nM (active) and 509 nM (active); with Caspase-3 (Homo sapiens), 501 nM (active) and 990 nM (active); in [13], 502 nM (active) and 444 nM (active) and 615 nM (active). Further, the AC50 is 1.05 µM (active) and 1.1 µM (active) and 1.15 µM (active) in assay [15]; 1.4 µM (active) and 1.55 µM (active) in [16]; 1.13 µM (active) and 1.15 µM (active) and 1.5 µM (active) in the assay with CYP2C8 (gene 1558). Moreover, the compound was called inactive (in [5]; in assay [6]; in assay [7]; with BCL2L11 (gene 10018); in [17]; with Caspase-3 (Homo sapiens)). Besides, the compound was classed as inactive in assay [12].
In the case of `N[C@@H](Cc1cc(I)c(Oc2ccc(O)c(I)c2)c(I)c1)C(=O)O`, the AC50 was 70.5 µM (active) in assay [2]; 7.94 µM (active) in assay [4]; 40 µM (active) in [9]; 69.9 µM (active) in assay [10]; 40 µM (active) in [15]; 61.6 µM (active) in assay [16]. For the same compound, in the assay with CYP2C8 (gene 1558), the AC50 was 46.8 µM (active). In addition, the compound was classed as inactive (in assay [3]; in [5]; in assay [6]; in assay [7]; in assay [8]; with BCL2L11 (gene 10018)). For the same compound, the result (in assay [11]; in assay [17]; with Caspase-3 (Homo sapiens); in assay [12]) was inactive.
